Source: PubChem BioAssay (NCI)
About 83,000 compounds went through this panel and 20% of them were active in at least one assay; those are over-represented in the sample as a whole.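 Values shown are percent growth following 48 h exposure of cells in 96-well plates to a single concentration of compound; below 10 was considered active.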 Values without a mark were called inactive. The source made the active and inactive calls.

System: NCI/ADR-RES ovarian
Test: NCI-60 one-dose screen, 48 h (100 = growth as untreated, 0 = no growth, -100 = all killed)
Settings: 10 µM

Structure (SMILES) | growth
CCOC(=O)C1CCc2c(ccc3ccccc23)N1CCC#N (stereo unspecified) | 82%
CN(C)CCN1C(=O)c2cccc3cc(N)cc(c23)C1=O | 32.3%
COc1ccc2c(c1)nc(N)c1c3cccnc3cn21 | -2.31% (active)
CN1CC[C@@H](c2c(O)cc(O)c3c(=O)cc(-c4ccccc4Cl)oc23)[C@@H](O)C1 | 12.2%
O=C(/C=C/c1cc2ccccc2[nH]c1=O)c1ccc2c(c1)OCO2 | 105%
CCCC1(CC(=O)O)OCCc2c1[nH]c1ccccc21 (stereo unspecified) | 107%
C=C(Cl)[C@@](Cl)(CBr)CC[C@@H](Br)C(C)(C)Cl | -66.6% (active)
CC[C@H](C)C(=O)O[C@H]1CCC=C2C=C[C@H](C)C(CCC3C[C@@H](O)CC(=O)O3)[C@H]21 (stereo partly specified) | 21.5%
CC1CN(Cc2ccccc2)C(=O)NC1=O (stereo unspecified) | 107%
Cc1cccc2c(NCCN(C)C)c3cccc(C(=O)NCCN(C)C)c3nc12 | -3.11% (active)
O=C(CCCCCCC(=O)Nc1cccnc1)NO | 2.65% (active)
O=C1OCC2=C1C(c1cccc(Br)c1)c1cc3c(cc1N2CCO)CCC3 (stereo unspecified) | -5.39% (active)
O=C(CNC(=O)OCc1ccccc1)NCC(=O)Oc1ccc([N+](=O)[O-])cc1 | 96.2%
CC(C)C[C@H](NC(=O)[C@H](Cc1cccc2ccccc12)NS(=O)(=O)c1cccc2cccnc12)B(O)O | 14.6%
Cc1cc(C)c(NC(=O)c2sc3nc4c(cc3c2N)C(=O)CCC4)c(C)c1 | -8.04% (active)
COc1cc(NC(=O)CSc2nc3ccccc3c(=O)n2CCc2ccccc2)cc(OC)c1OC | 36.5%
CCOCCOCCOCCOCCOCCOCCOCCOCCOCCO (tested in a mixture with another compound) | 55.7%
COc1cc(OC)cc(-c2cncn2-c2ccc(-c3nc4cc(OC)cc(OC)c4s3)cc2)c1 | 21.2%
COc1ccc(OC)c2c1C(=O)CC2C (stereo unspecified) | 108%
Nc1ncn(C2OC(CO)C(O)C2O)c(=O)n1 (stereo unspecified) | 15.1%
N#Cc1c(C#N)c(SSc2c(C#N)c(C#N)c(N)n2-c2ccccc2)n(-c2ccccc2)c1N | 101%
CCCCCCCCCCCCCCCCCCOCC(COCCOCC[N+]1(CCCCCC(=O)[O-])CCCC1)Oc1ncccn1 (stereo unspecified) | 108%
O=C1NC(=O)N(Cc2ccccc2)CC1Br (stereo unspecified) | 56.6%
C=C(NC(=O)C(=C)NC(=O)c1csc(C2=NC3c4csc(n4)C4NC(=O)c5csc(n5)C(C(C)(O)C(C)O)NC(=O)C5CSC(=N5)/C(=C/C)NC(=O)C(C(C)O)NC(=O)c5csc(n5)C3(CC2)NC(=O)C(C)NC(=O)C(=C)NC(=O)C(=C)NC(=O)C(C(C)C)NC2C=Cc3c(C(C)O)cc(nc3C2O)C(=O)OC4C)n1)C(N)=O (stereo unspecified) | 77.2%
O=C1ON=[N+](c2ccc(Cc3ccc([N+]4=NOC(=O)C4CN4CCOCC4)cc3)cc2)C1CN1CCOCC1 (stereo unspecified) | 63.4%
C/C(=N\Nc1nc2ccccc2s1)c1ccncn1 | 22.9%

System: T-47D breast
Test: as above
Settings: 10 µM

Structure (SMILES) | growth
c1ccc([C@H]2CN3CCSC3=N2)cc1 | 99.6%
NC(=O)SCC(=O)Nc1ccc(S(N)(=O)=O)cc1 | 98.2%
Cc1nc2ccc(CN(C)c3ccc(C(=O)N[C@@H](CCC(=O)O)C(=O)O)s3)cc2c(=O)[nH]1 | 55.4%
COc1ccc(OC)c(/C=C/c2nc(SCc3ccccc3)n(-c3ccc(Cl)cc3)n2)c1 | 78%
COc1cc(Cc2cc(-c3ccc(Cl)cc3)n[nH]c2=O)ccc1O | 91%
CN(C)C(=S)N/N=C\C=N/NC(=S)N(C)C | 15%
COC(=O)[C@@H]1[C@H](O)[C@H](C)[C@H](O)[C@@](C)(O)/C=C\C=C(C)C(=O)Nc2c(C)c(OC(C)=O)c3c(c2O)C(=O)C(C)=C2OCOC(=C23)C(C)=C[C@@](C)(O)[C@H](O)[C@@H](C)[C@H]1OC(C)=O | 102%
COc1cccc(C2C3=C(COC3=O)N(CCO)c3cc(OC)ccc32)c1 (stereo unspecified) | 62.1%
CCc1ccc2c(c1)N(CCO)C1=C(C(=O)OC1)C2c1ccccc1 (stereo unspecified) | 95.6%
CO/N=C(/C(=O)NC1C(=O)N2C(C(=O)O)=C(COC(N)=O)CSC12)c1ccco1 (stereo unspecified) | 101%
COc1ccc(N2C(=O)C3c4[nH]c5ccc(OCc6ccccc6)cc5c4C4CCC(C(C)C)CC4C3C2=O)cc1 (stereo unspecified) | 104%
CCN(CC)CCNC(=O)c1ccc(NC(C)=O)cc1 | 99.7%
CN(C)CCN1C(=O)c2cccc3cc(N)cc(c23)C1=O | 12.4%
COc1ccc2c(c1)nc(N)c1c3cccnc3cn21 | 62.6%
CN1CC[C@@H](c2c(O)cc(O)c3c(=O)cc(-c4ccccc4Cl)oc23)[C@@H](O)C1 | 4.59% (active)
O=C(/C=C/c1cc2ccccc2[nH]c1=O)c1ccc2c(c1)OCO2 | 72.2%
CCCC1(CC(=O)O)OCCc2c1[nH]c1ccccc21 (stereo unspecified) | 194%
C=C(Cl)[C@@](Cl)(CBr)CC[C@@H](Br)C(C)(C)Cl | -58.9% (active)

Structure (SMILES) | growth
CC[C@H](C)C(=O)O[C@H]1CCC=C2C=C[C@H](C)C(CCC3C[C@@H](O)CC(=O)O3)[C@H]21 (stereo partly specified) | 105%
CC1CN(Cc2ccccc2)C(=O)NC1=O (stereo unspecified) | 97.2%
Cc1cccc2c(NCCN(C)C)c3cccc(C(=O)NCCN(C)C)c3nc12 | 29.3%
O=C(CCCCCCC(=O)Nc1cccnc1)NO | -28.7% (active)
O=C1OCC2=C1C(c1cccc(Br)c1)c1cc3c(cc1N2CCO)CCC3 (stereo unspecified) | 71.5%
CC(C)C[C@H](NC(=O)[C@H](Cc1cccc2ccccc12)NS(=O)(=O)c1cccc2cccnc12)B(O)O | -44.6% (active)
Cc1cc(C)c(NC(=O)c2sc3nc4c(cc3c2N)C(=O)CCC4)c(C)c1 | 40.6%
COc1cc(NC(=O)CSc2nc3ccccc3c(=O)n2CCc2ccccc2)cc(OC)c1OC | -1.62% (active)
COc1cc(OC)cc(-c2cncn2-c2ccc(-c3nc4cc(OC)cc(OC)c4s3)cc2)c1 | 62.8%
COc1ccc(OC)c2c1C(=O)CC2C (stereo unspecified) | 98.8%
Nc1ncn(C2OC(CO)C(O)C2O)c(=O)n1 (stereo unspecified) | 10.6%
N#Cc1c(C#N)c(SSc2c(C#N)c(C#N)c(N)n2-c2ccccc2)n(-c2ccccc2)c1N | 96.5%
CCCCCCCCCCCCCCCCCCOCC(COCCOCC[N+]1(CCCCCC(=O)[O-])CCCC1)Oc1ncccn1 (stereo unspecified) | 42.3%
O=C1NC(=O)N(Cc2ccccc2)CC1Br (stereo unspecified) | 57%
C=C(NC(=O)C(=C)NC(=O)c1csc(C2=NC3c4csc(n4)C4NC(=O)c5csc(n5)C(C(C)(O)C(C)O)NC(=O)C5CSC(=N5)/C(=C/C)NC(=O)C(C(C)O)NC(=O)c5csc(n5)C3(CC2)NC(=O)C(C)NC(=O)C(=C)NC(=O)C(=C)NC(=O)C(C(C)C)NC2C=Cc3c(C(C)O)cc(nc3C2O)C(=O)OC4C)n1)C(N)=O (stereo unspecified) | -6.42% (active)
O=C1ON=[N+](c2ccc(Cc3ccc([N+]4=NOC(=O)C4CN4CCOCC4)cc3)cc2)C1CN1CCOCC1 (stereo unspecified) | 56.1%
C/C(=N\Nc1nc2ccccc2s1)c1ccncn1 | -0.411% (active)
